IL1B NFkB inh: inhibitors of IL-1B driven NFkB p65 nuclear import, primary screen, imaging, HUVEC, IL-1B stimulus, high-content imaging. hit rate 0.43% among 94,000. inhibition, % at 2 µM. HUVEC IL-1B NFkB p65 nuclear translocation imaging. AID 796, 2007;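 active = inhibition above about 30% together with a positive call from visual inspection of the well image, limit read from the data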;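 note: nuclear over cytoplasmic p65 intensity ratio measured by imaging; 0% = IL-1B stimulated DMSO wells and 100% = unstimulated DMSO wells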
E-sel TNF inh: E-selectin induction blockers in HUVEC – imaging, immunofluorescence, high content, primary screen | HUVEC TNFa-induced E-selectin immunofluorescence | inhibition, % at 2 µM | hit rate 0.71% among 120,000 | AID 1246, 2008;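 active = inhibition above the batch mean plus 3 SD, and confirmed as a hit on visual image review, cut at about 43% in these data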;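 note: 0% = TNF-stimulated DMSO wells and 100% = unstimulated control wells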
VCAM1 TNFa inh: inhibitors of TNFa-induced VCAM1 expression, primary screen, imaging, HUVEC, TNFa stimulus, immunofluorescence; HUVEC TNFa-induced VCAM-1 immunofluorescence, high-content imaging; inhibition, % at 2 µM; hit rate 0.48% among 95,000;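 active = inhibition above the batch mean plus 3 SD, with images confirmed as a hit by eye, cut at about 37% in these data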;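 note: 0% = TNF-stimulated DMSO wells and 100% = unstimulated control wells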
HUVEC tox TNFa: cytotoxicity in TNFa-stimulated HUVEC, primary screen, cytotoxicity control for VCAM1 expression modulator project, imaging, Hoechst nuclei count; HUVEC TNFalpha-stimulated, Hoechst cell count; cell count reduction, % at 2 µM; hit rate 0.17% among 93,000; AID 848, 2007;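 active = cell count reduction exceeding the screen mean by over 5 SD, scaled to untreated wells per plate, cut at about 78% in these data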;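 note: cells counted after 24 h of TNF alpha exposure following the 1 h pretreatment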
HUVEC tox IL1B: cytotoxicity in IL-1B stimulated HUVEC, primary screen, cytotoxicity control for IL-1B NFkB translocation project, imaging, Hoechst nuclear count, IL-1B stimulus; cell count reduction, % at 2 µM; hit rate 0.41% among 94,000; HUVEC cell count loss; AID 845, 2007;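 active = cell count reduction more than 3 SD above the screen-wide mean, cut at about 70% in these data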;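 note: normalized per plate to untreated control cells as the no-loss baseline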
IL1B NFkB pot: enhancers of NFkB p65 translocation in HUVEC – imaging, IL-1B stimulus, high-content imaging, primary screen. activation, % at 2 µM. HUVEC IL-1B NFkB p65 nuclear translocation imaging. hit rate 0.3% among 94,000;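 active = activation above 40%, about the mean plus 3 SD, also judged a hit on visual image review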;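 note: percent activation is computed from the nuclear over cytoplasmic p65 intensity ratio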
An asterisk follows results filed as active. Sampled rows, rich in hits. Any-hit rate of the full collection: about 1.6%.

For CCOC(=O)c1c(C)n2c3c(cc(C)cc13)CCC2 the results were E-sel TNF inh 16.
CCOC(=O)c1cnn(-c2ccccc2)c1-n1cccc1 was read as IL1B NFkB inh -5, VCAM1 TNFa inh 5, HUVEC tox TNFa -15, HUVEC tox IL1B 39 and IL1B NFkB pot -24.
CCc1ccc(N(C(=O)c2csnn2)C(C(=O)NC(C)(C)C)c2cccnc2)cc1 (centres undefined) was read as E-sel TNF inh -17.
O=C(Nc1nnc(C2CCCCC2)s1)c1cccs1 was read as IL1B NFkB inh 9, E-sel TNF inh 6, VCAM1 TNFa inh -6, HUVEC tox TNFa -7, HUVEC tox IL1B 18 and IL1B NFkB pot -9.
For OC1(c2cccc(C(F)(F)F)c2)CCN(c2ncnc3c2[nH]c2ccc(F)cc23)CC1 the results were IL1B NFkB inh -6, VCAM1 TNFa inh 54*, HUVEC tox TNFa -11, HUVEC tox IL1B -33 and IL1B NFkB pot 6.
`COc1cccc(C(=O)Nc2cccc(-c3nc4ncccc4o3)c2C)c1` gave IL1B NFkB inh 1, VCAM1 TNFa inh 94*, HUVEC tox TNFa 69, HUVEC tox IL1B 10 and IL1B NFkB pot -1.
`CCC(C(=O)NN1C(=O)c2ccccc2C1=O)c1ccccc1` (centres undefined) gave E-sel TNF inh -3.
CSc1nsc(/C=C/Nc2ccc(O)cc2C)c1C#N was read as E-sel TNF inh -23.
Screening CCCn1c(SCC#N)nc2c(c1=O)C1(CCCC1)Cc1ccccc1-2 returned IL1B NFkB inh 18, VCAM1 TNFa inh 8, HUVEC tox TNFa -12, HUVEC tox IL1B 93* and IL1B NFkB pot -18.
`COc1cc(N(C)C)c(NC(C)=O)cc1C(=O)O` gave IL1B NFkB inh -10, E-sel TNF inh -1, VCAM1 TNFa inh 22, HUVEC tox TNFa -5, HUVEC tox IL1B 85* and IL1B NFkB pot 10.
For O=C(COC(=O)c1cc[n+]([O-])cc1)Nc1ccc(F)c([N+](=O)[O-])c1 the results were E-sel TNF inh -14.
COc1cc2[nH]c(=O)n(Cc3ccc(C(=O)NC4CCCC4)cc3)c(=O)c2cc1OC was read as IL1B NFkB inh -46, E-sel TNF inh 13, VCAM1 TNFa inh 0, HUVEC tox TNFa -14, HUVEC tox IL1B 2 and IL1B NFkB pot 46*.
COc1cc(OC)cc(-c2nc3ccccc3c(=O)n2OC(=O)c2ccc(C)c(C)c2)c1 was read as E-sel TNF inh 2.
For Cc1ccc(C(=O)COC(=O)c2ccc(O)cc2)cc1 the results were E-sel TNF inh 12.
COc1cccc(C(=O)N/N=C/c2ccc(OC3CSC3)cc2)c1 was read as IL1B NFkB inh -20, E-sel TNF inh 10, HUVEC tox TNFa 94*, HUVEC tox IL1B 7 and IL1B NFkB pot 20.
Screening Nc1cccc(-n2nncc2-c2ccc(Cl)cc2)c1 returned IL1B NFkB inh -3, E-sel TNF inh 65*, VCAM1 TNFa inh 11, HUVEC tox TNFa -4, HUVEC tox IL1B 12 and IL1B NFkB pot 3.
Screening Cc1c(NS(=O)(=O)c2cccc(C(=O)NCc3ccncc3)c2)c(=O)n(-c2ccccc2)n1C returned IL1B NFkB inh -42, E-sel TNF inh 6, VCAM1 TNFa inh 15, HUVEC tox TNFa -3, HUVEC tox IL1B 8 and IL1B NFkB pot 42*.
Screening Cc1cc2nc(-c3ccc(SCc4ccc(C#N)cc4)nc3)[nH]c2cc1C returned IL1B NFkB inh -16, E-sel TNF inh 90*, VCAM1 TNFa inh -6, HUVEC tox TNFa 5, HUVEC tox IL1B -58 and IL1B NFkB pot 16.
For Cc1ccc(S(=O)(=O)c2nc(-c3ccccc3)oc2NCc2cccnc2)cc1 the results were IL1B NFkB inh 32*, E-sel TNF inh -25, VCAM1 TNFa inh -13, HUVEC tox TNFa -9, HUVEC tox IL1B 16 and IL1B NFkB pot -32.
For CC(C)(C)NC(=S)NC(=O)C12CC3CCC(CC(C3)C1)C2 the results were E-sel TNF inh 4.
CCOc1cc(S(=O)(=O)Nc2ccccc2CC)ccc1Cl was read as IL1B NFkB inh 29, E-sel TNF inh 1, VCAM1 TNFa inh 98*, HUVEC tox TNFa 79*, HUVEC tox IL1B 10 and IL1B NFkB pot -29.
